# Compounds with a hit are over-represented: about 17% of the library has one in this group of screens.
# TDP1 block: qHTS Assay for Inhibitors of Tyrosyl-DNA Phosphodiesterase (TDP1). Tyrosyl-DNA phosphodiesterase 1 (Homo sapiens), Q9NUW8. recombinant TDP1, AlphaScreen DNA substrate cleavage. Potency, µM (top dose mostly 130 µM), for inactives: at the highest dose activity change, negative = inhibition, usual class: inhibitors. 0.28% of 350,000 active. AID 485290, 2010; note: % is set by controls: 0 for no effect and ±100 for the full control effect; nearly all actives have a fitted effect of over 40% in size
#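 E. coli-derived human Tdp1, 1 nM final. Cpd preinc 15 min RT; substrate 15 nM final, 5 min RT; AS bead mix 10 ug/ml final, 10 min RT. Signal loss = tyrosine-FITC cleavage. No-enzyme wells = max signal.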
# DT40 TDP1 no CPT: qHTS for Inhibitors of human tyrosyl-DNA phosphodiesterase 1 (TDP1): qHTS in cells in absence of CPT; Potency, µM (series often up to 46.2 µM), for inactives: at the top dose activity change, negative = growth inhibition, usual class: inhibitors; 15% of 420,000 active; AID 686978, 2013; DT40 Tdp1-/- hTDP1 cells, no CPT, ATP luminescence, 48 h; note: % is set by controls: 0 for no effect and ±100 for the full control effect; nearly all actives have a fitted effect of over 55% in size
#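 Readout: luminescence from CellTiter-Glo after 30 min in the dark at RT. Cells: DT40 Tdp1-/- with stable hTDP1, 400/well. Exposure: compounds alone, ≥48 hr, 37 °C.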
# ClpP mod: qHTS Assay for Activators of ClpP. Potency, µM (top dose mostly 57.5 µM), without a hit: at the highest dose activity change, negative = active. ATP-dependent Clp protease proteolytic subunit (Bacillus subtilis (strain 168)), P80244. 1.9% of 340,000 active. purified B. subtilis ClpP, FRET peptide cleavage, 20 min; active = well fitted falling curve with a large enough effect; inconclusive = small, poorly fitted or top-dose-only effect; inactive = no such curve, though single readings can be large or run the other way; note: the source files actives as falling curves though it sought activators and does not explain the sign; nearly all actives have a fitted effect of over 65% in size
# Target sequence (P80244 whole entry, looked up): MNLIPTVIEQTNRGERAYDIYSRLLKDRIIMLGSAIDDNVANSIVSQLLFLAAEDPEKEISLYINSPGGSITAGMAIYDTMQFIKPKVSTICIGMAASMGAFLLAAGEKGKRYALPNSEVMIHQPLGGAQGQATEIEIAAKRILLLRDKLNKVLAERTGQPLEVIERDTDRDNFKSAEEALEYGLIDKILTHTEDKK
#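 Buffer: 100 mM Tris/HCl pH8, 100 mM KCl, 0.05% low protease BSA, 2.5% glycerol, 0.01% Tween-20. ClpP 10 microg/mL final; 20 min RT; delta FRET normalized to ADEP and DMSO controls.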
# TDP1 cell CPT: qHTS for Inhibitors of human tyrosyl-DNA phosphodiesterase 1 (TDP1): qHTS in cells in presence of CPT. chicken DT40 Tdp1-/-;hTDP1 cells + 20 nM CPT, ATP luminescence, 48 h. 12% of 420,000 active. Potency, µM (top dose mostly 46.2 µM), inactives show top-dose activity change, negative = growth inhibition, usual class: inhibitors; note: % is set by controls: 0 for no effect and ±100 for the full control effect; nearly all actives have a fitted effect of over 55% in size
#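 Chicken DT40 Tdp1-/- cells stably complemented with human TDP1 were seeded at 400 cells/well in medium containing 20 nM camptothecin, exposed to pin-transferred compounds, and grown at 37 °C for at least 48 hr. Viability was read as ATP luminescence.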
# Numbers without * were called inactive; ? = inconclusive; nt = no result given; [ ] = another dose, or the depositor's remark. Unless noted, calls come from the whole dose curve; as a rule, active = well fitted curve in the direction sought with a large enough effect; inconclusive = small, poorly fitted or top-dose-only effect, or another doubt; inactive = no such curve, though single readings can be large; an effect the other way counts as inactive or inconclusive. Potency is the fitted concentration of half-maximal effect.
SMILES,TDP1 block,DT40 TDP1 no CPT,ClpP mod,TDP1 cell CPT
COC(=O)c1ccc2c(=O)n(CCCCCC(=O)NCc3ccccn3)c(=O)[nH]c2c1,-3.6%,-27.0%,31.6µM*,-10.1%
COc1ccc(C(=O)Nc2ccccc2C(=O)OCc2cc(=O)n3c4c(sc3n2)CCCC4)cc1,3.8%,?,4.6%,?
Cc1nc2cc(NC(=O)C3CC34CCN(Cc3ccc(O)c(Cl)c3)CC4)ccc2s1 (centres undefined),nt,-12.6%,nt,5.7%
Cc1oc(-c2ccc(Cl)cc2)nc1CN1CCCC(C(=O)NCc2ccco2)C1 (centres undefined),4.0%,23.1µM*,4.6%,?
Cc1ccc(CSCCNC(=O)c2ccc(N(C)S(=O)(=O)c3ccccc3)cc2)cc1,5.3%,14.6µM*,-1.3%,?
Cc1cc(Cl)ccc1C(=O)C1CCCN(C(=O)c2cccc(N3CCCC3=O)c2)C1 (centres undefined),2.0%,?,1.5%,16.4µM*
Cc1cc(C)c(NC(=O)CSc2nc3ccccc3nc2N2CCCCC2)c(C)c1,2.1%,14.6µM*,-2.2%,7.31µM*
O=c1[nH]c(-c2ccccn2)nc(C(F)(F)F)c1Br,8.1%,4.61µM*,nt,6.51µM*
Cc1ccc2c(c1)CCCN2C(=O)c1cnn2c1NC(=C1CC1)C=C2C(F)F,nt,10µM*,-2.0%,10µM*
COc1cccc(CN(C)C(=O)c2cccc(NC(=O)CC3SC(N4CCCCC4)=NC3=O)c2)c1OC (centres undefined),2.1%,18.4µM*,-1.6%,?
COc1ccc(C(O)c2ncc(-c3cccc(F)c3)[nH]2)cc1F (centres undefined),nt,?,-0.4%,?
COc1ccc([C@H]2N[C@]3(CCCN(Cc4ccc(Cl)cc4)C3=O)[C@H]3C(=O)N(Cc4ccccc4)C(=O)[C@@H]23)cc1,nt,23.1µM*,1.8%,18.4µM*
CC1C(=O)N2CCCc3cc(NC(=O)C4CC4)cc1c32 (centres undefined),nt,-0.7%,-0.8%,-5.9%
CCn1c(COc2ccccc2C)nnc1SCC(=O)N1CCN(c2ccccc2)CC1,6.3%,23.1µM*,0.2%,?
COc1ccc(C2Nc3ccccc3C(=O)N2NS(=O)(=O)c2ccc(C)cc2)cc1OC (centres undefined),0.7%,?,-2.6%,-1.6%
O=C(NC(O)C(=O)c1ccccc1)c1ccccn1 (centres undefined),1.7%,?,nt,23.1µM*
COc1ccccc1-c1nnc(NC(=O)C(C)C)s1,-1.0%,-1.0%,31.6µM*,1.2%
COC(=O)[C@@]12C[C@@H](CC(=O)NCc3ccc(C)o3)C(=O)N(Cc3ccccc3)C1=CCC(C)(C)C2,nt,?,1.0%,?
Cc1nnc(SCC(=O)NC(=O)NCc2ccco2)n1Cc1ccccc1,50.1µM*,-1.2%,0.9%,-0.3%
COc1ccc(Cl)cc1NC(=O)Cn1c(NCCO)nc2ccccc21,8.0%,?,-2.0%,?
Cc1ccc(NC(=O)c2ccc(OC(F)(F)F)cc2)cc1S(=O)(=O)N(C)C,-2.7%,25.9µM*,-1.0%,?
COc1ccc(N2CCN(C(CNC(=O)c3cccs3)c3ccco3)CC2)cc1 (centres undefined),2.1%,-18.8%,15.8µM*,-28.7%
N=c1n(Cc2ccccc2)c2ccccc2n1CC(O)COc1ccc(Cl)cc1Cl (centres undefined),4.8%,7.31µM*,nt,20.6µM*
COc1ccc(OC)c(S(=O)(=O)NCCc2sc(-c3cccnc3)nc2C)c1,3.3%,nt,?,nt
CC[C@@]1(c2ccccc2)C(=O)N(C(=O)OC)N1C(=O)OC,nt,?,2.1%,8.2µM*
SMILES,TDP1 block,DT40 TDP1 no CPT,ClpP mod,TDP1 cell CPT
CCOC(=O)c1cnc(Nc2ccccc2)nc1C(F)(F)F,1.3%,?,nt,-20.2%
CCc1c(CN2CCN(c3ccccc3F)CC2)csc1C,5.1%,20.6µM*,1.9%,?
CCOC(=O)C1=C(N)Oc2cc(O)ccc2C1c1ccc(F)cc1F (centres undefined),nt,-17.9%,-13.0%,-29.9%
COc1ccc2c(CNCc3cccs3)c(C(=O)O)n(Cc3ccccc3C)c2c1,5.1%,2.91µM*,?,?
CC(C)Cn1nc(NC(=O)c2cccs2)c2cc3ccccc3nc21,-12.3%,8.2µM*,-14.3%,?
CCCC(=O)NC(c1ccc(Cl)cc1Cl)c1ccc2cccnc2c1O (centres undefined),nt,4.61µM*,nt,4.11µM*
O=C1NC[C@H](Cc2ccccc2)N(C[C@@H]2CCCN2C[C@H](Cc2ccccc2)N2C[C@H](Cc3ccc(O)cc3)N(CCc3ccccc3)C(=O)C2=O)C1=O,nt,?,0.7%,?
Cc1c(C#N)c(NC(=O)C(C)C)n(Cc2ccccc2)c1C,0.6%,20.9%,1.9%,-4.4%
CCOC(=O)c1sc2nc(CC(=O)OC)nc(NCCN3CCOCC3)c2c1C,5.7%,?,?,-6.1%
O=C(N/N=C(\CC(=O)c1cccs1)C(F)(F)F)c1cccnc1,7.6%,23.1µM*,-0.3%,?
COc1ccc(/C=C/C(=O)NCc2ccc(F)cc2)cc1S(=O)(=O)N1CCOCC1,1.2%,-22.2%,nt,-2.4%
CCCCN(CC)C(=O)Cn1ncc2c3ccccc3n(CCC)c2c1=O,2.5%,23.1µM*,0.7%,?
CC(C)CCN1C(=O)CSCC1(C)C(=O)Nc1ccc2c(c1)OCCO2 (centres undefined),nt,-25.2%,-2.6%,4.2%
Cc1ccc(N2CCN(S(=O)(=O)c3ccc4c(c3)oc(=O)n4C)CC2C)cc1 (centres undefined),1.8%,-8.7%,2.1%,?
CCOc1ccc(CCN2C(=S)N([C@@H](Cc3ccc(O)cc3)CN3CCCC3CN3C(=S)NC[C@@H]3Cc3ccc(O)cc3)C[C@@H]2CC(C)C)cc1 (some centres undefined),nt,?,-1.0%,?
COc1ccccc1C(=O)OCC(=O)Nc1ccc(N2CCCCC2)cc1,nt,?,2.3%,?
O=C(NCCc1ccccc1)c1ccc(CSc2nc3ccncc3n2Cc2ccccc2)cc1,2.5%,?,-15.2%,4.61µM*
CC[C@H](C)/C=C(C)/C=C/C1=CC2=CC(=O)[C@]3(C)OC(=O)[C@@H](C(C)=O)[C@@H]3C2=CO1,5.1%,-76.1%,-26.3%,2.06µM*
CCc1ccc(NC(=O)Cn2c(C(=O)OC)cc3oc(C)cc32)cc1,0.0%,?,-0.2%,?
Cc1c(Nc2cc(N3CCOCC3)c3nonc3c2[N+](=O)[O-])c(=O)n(-c2ccccc2)n1C,2.7%,nt,nt,nt
Cn1c(Oc2cccc(Cl)c2)nc2c1c(=O)n(Cc1ccccc1Cl)c(=O)n2C,nt,-26.8%,-0.5%,-20.2%
COc1ccc(CN(C)C(=O)c2cccc(NC(=O)CC3SC(N4CCCCC4)=NC3=O)c2)c(OC)c1 (centres undefined),nt,5.17µM*,nt,5.17µM*
Cc1nc(-c2ccc(NC(=O)c3ccco3)cc2)cs1,nt,?,-1.4%,13µM*
COc1ccc(CNC(=O)C2CCCN(S(=O)(=O)c3ccc4c(c3)C(C)(C)C(=O)N4C)C2)cc1 (centres undefined),nt,?,-0.1%,-14.2%
O=C(c1cccc(F)c1)N1CCC2(CC1)CN(c1ncccn1)C2,nt,-17.2%,nt,?
